In all, about 38,000 compounds went through this assay and about 1,200 (3.2%) showed an effect of 50% or more. The median lay at about -58%. The sample as a whole holds a higher share of strong results than the screen did.
What follows are compounds tested on Plasmodium falciparum (assay: Calibr Malaria Delayed Death Assay SOP). Conditions: concentration 4.99e-06 (unit not given; other assays of the set use mol/L).
Type: functional, organism-based
Set-up: scale not given: in the data most compounds retested in dose-response had high values

First: COCCNC(=O)N1CCSC2(CCCCC2)C1
Second: CSCCC(=O)N1CCCC1c1nnc2n1CCCCC2 (stereo unspecified)
The “Percent Effect” value of the first is lower: -161% for the first, -119.3% for the second.

Compared with `CCC(c1ccc(F)cc1)N1CCn2c(CO)nnc2C1` (stereo unspecified), `Cc1nnc2n1CCN(CCCS(=O)(=O)c1ccccc1)C2` is lower in “Percent Effect” value: -61.64% for the first, -71.81% for the second.

Compared with `Cc1noc(C)c1CN1C(=O)[C@H]2CC[C@@H]1CN(Cc1cccc(O)c1)C2`, `Cc1noc(C)c1CN1C[C@H]2CN(Cc3cccc(F)c3)C[C@H]2C1.O=C(O)C(F)(F)F.O=C(O)C(F)(F)F` is higher in “Percent Effect” value: -156.5% for the first, 53.22% for the second.

First: Cc1noc(C)c1CN1C[C@@H]2C[C@@H](C)O[C@@H]2C1.O=C(O)C(F)(F)F
Second: Cc1noc(C)c1CN1C[C@@H]2CC(F)(F)C[C@@H]2C1.O=C(O)C(F)(F)F
The “Percent Effect” value of the first is lower: -81.78% for the first, -65.49% for the second.

Going from `Cc1noc(C)c1CN1CCO[C@H]2CN(Cc3cccc(F)c3)C[C@H]21.O=C(O)C(F)(F)F.O=C(O)C(F)(F)F` to `Cc1noc(C)c1CN1CCO[C@H]2CN(Cc3ccc(F)cc3)C[C@H]21.O=C(O)C(F)(F)F.O=C(O)C(F)(F)F`, the “Percent Effect” value rises from -38.58% to 54.02%.

Going from `Cc1noc(C)c1CN1C[C@H]2CNC[C@H]2C1` to `Cc1noc(C)c1CN1CCO[C@H]2CN(Cc3cnn(C)c3)C[C@H]21.O=C(O)C(F)(F)F.O=C(O)C(F)(F)F`, the “Percent Effect” value rises from 5.878% to 11.54%.

Going from `O=C(Cc1ccccn1)N1C[C@H]2CN(Cc3ccccn3)C[C@H]2C1` to `CN(Cc1cccc(F)c1)C1CCN(CCc2ccccn2)CC1`, the “Percent Effect” value falls from -76.72% to -78.69%.

Going from `O=C(c1ccccn1)N1CCN(c2cnnc(N3CCCC3)c2)CC1` to `O=C(C1CCOC1)N1CCN(Cc2cccnc2)c2ncccc2C1` (stereo unspecified), the “Percent Effect” value rises from -112.9% to -57.83%.

Going from `COc1cccc(N2C(=O)CC3(CCNCC3)C2=O)c1.Cl` to `COc1cc(C2CC(=O)Nc3c2c(=O)[nH]n3C2CCCCC2)ccc1O` (stereo unspecified), the “Percent Effect” value rises from -133.6% to -62.17%.

Going from `COC(=O)CC(NC(=O)c1cc(OC)c2c(c1)OCCO2)c1cccs1` (stereo unspecified) to `O=C(NS(=O)(=O)c1ccc(Cl)cc1F)c1cccc2c1OCCO2`, the “Percent Effect” value falls from -83.17% to -91.83%.

Going from `O=S(=O)(NCCCn1cccn1)c1ccc2c(c1)CCC2` to `Cc1ccc(CN(C)C(=O)CCNS(=O)(=O)c2cccnc2)cc1`, the “Percent Effect” value rises from -131.9% to 36.55%.

Compared with `CCCn1cc(S(=O)(=O)N[C@H]2CN(CC(N)=O)C[C@@H]2C2CC2)cn1`, `CN1C(Cn2cccn2)C[C@@H]2CN(Cc3cnn(C)c3)CC[C@@H]21` (stereo partly specified) is higher in “Percent Effect” value: -97.89% for the first, -48.63% for the second.

Going from `COc1ccc(C2OC(COc3ccc(C)cc3)=NN2C(C)=O)cc1` (stereo unspecified) to `Cc1cc(C)n(Cc2ccc(-c3noc(C(=O)NCCO)n3)cc2)n1`, the “Percent Effect” value rises from -155.6% to -66.65%.

Going from `Cc1noc(C)c1CN1CCC2(CCN(Cc3cccc(F)c3)CC2)C1.O=C(O)C(F)(F)F.O=C(O)C(F)(F)F` to `CC(=O)N1CCC2(CCN(Cc3cccc(F)c3)CC2)CC1.O=C(O)C(F)(F)F`, the “Percent Effect” value falls from 66.34% to -62.85%.

Going from `CCC(=O)N1CCC2(CCN(Cc3cccc(F)c3)CC2)CC1.O=C(O)C(F)(F)F` to `CN1[C@H](Cn2cncn2)C[C@@H]2CN(Cc3cccc(C#N)c3)CC[C@@H]21.O=C(O)C(F)(F)F.O=C(O)C(F)(F)F`, the “Percent Effect” value rises from -165.1% to -71.32%.

Going from `COCC(=O)N1C[C@@H](OCc2cccnc2)[C@H]2OCCC[C@@H]21.O=C(O)C(F)(F)F` to `O=C(O)C(F)(F)F.O=C(O)C(F)(F)F.O=C1CO[C@@H]2CN(Cc3cccs3)C[C@H]2N1Cc1cccnc1`, the “Percent Effect” value falls from 7.671% to -34.75%.

Compared with `COCCNC(=O)Cn1cc(NC(=O)c2cccc(Cl)c2Cl)cn1`, `Cc1nonc1OCCNC(=O)CCCc1ccc(Cl)cc1` is lower in “Percent Effect” value: -59.07% for the first, -154.2% for the second.

Going from `CC(C#N)CN(C)C(=O)CCNC(=O)OCC(F)(F)F` (stereo unspecified) to `O=C1CN(S(=O)(=O)CC(F)(F)F)CC(O)CN1CCCc1ccccc1` (stereo unspecified), the “Percent Effect” value rises from -88.17% to -64.11%.

Going from `Cc1cc(-c2cccc3c2CCNC3)cnc1-n1cnnc1` to `Cc1cnc(-n2cnnc2)c(-c2cccc3c2CCNC3)c1`, the “Percent Effect” value falls from -23.79% to -33.7%.

First: Cc1nc(-n2cnnc2)ccc1-c1cccc2c1CCNC2
Second: COCCN1CCc2nc(SCc3ccc(F)cc3)[nH]c(=O)c2C1
The “Percent Effect” value of the first is higher: 68.26% for the first, -62.28% for the second.

Going from `CCN(CC)C[C@H]1CN2CC[C@H]1C[C@@H]2CNC(=O)c1ccco1` to `CC[C@H]1CN2CC[C@H]1C[C@@H]2CNC(=O)c1ccco1`, the “Percent Effect” value rises from -99.74% to -30.73%.

Compared with `CN(C[C@H]1CN2CC[C@H]1C[C@@H]2CNC(=O)c1ccco1)c1ccccc1`, `CN1C(Cn2cccn2)C[C@@H]2CN(C(=O)c3cccc(C#N)c3)CC[C@@H]21.O=C(O)C(F)(F)F.O=C(O)C(F)(F)F` (stereo partly specified) is lower in “Percent Effect” value: 70.91% for the first, -96.07% for the second.

Going from `Cc1ccc(CN2CC[C@H]3[C@H](CC(Cn4cccn4)N3C)C2)s1.O=C(O)C(F)(F)F.O=C(O)C(F)(F)F.O=C(O)C(F)(F)F` (stereo partly specified) to `CN1[C@H](Cn2cncn2)C[C@@H]2CN(Cc3ccsc3)CC[C@@H]21.O=C(O)C(F)(F)F.O=C(O)C(F)(F)F`, the “Percent Effect” value falls from 62.61% to 35.13%.
